{"source": "the antibiotic and cytotoxicity screens of Wong et al. (2023)", "note": "About 3,300 (8.5%) of roughly 39,000 compounds were called active. Many of the other results were omitted from the sample, so actives are more common in it than they were.", "data": [{"tested_on": "HepG2", "test": "cytotoxicity call (relative viability < 0.9)", "details": "10 µM", "values": [{"smiles": "CO[C@@H]1CN(C)C(=O)c2cc(NC(=O)CC(F)(F)F)ccc2OC[C@@H](C)N(S(=O)(=O)c2cn(C)cn2)C[C@@H]1C", "cytotoxicity call": "inactive"}, {"smiles": "Cc1noc(C)c1NC(=O)Nc1ccc2c(c1)C(=O)N([C@H](C)CO)C[C@@H](C)[C@H](CN(C)C(=O)Nc1ccc(C(F)(F)F)cc1)OCCCC[C@@H](C)O2", "cytotoxicity call": "inactive"}, {"smiles": "C[C@@H]1CN([C@H](C)CO)C(=O)c2cc(NC(=O)Nc3ccc4c(c3)OCO4)ccc2O[C@@H](C)CCCCO[C@H]1CN(C)Cc1ccc(Cl)c(Cl)c1", "cytotoxicity call": "active"}, {"smiles": "COCC1=C(C(=O)OC(C)OC(=O)OC(C)C)N2C(=O)C(NC(=O)C(=NOC)c3csc(N)n3)C2SC1", "note": "(stereo unspecified)", "cytotoxicity call": "inactive"}, {"smiles": "C[C@@H]1CN([C@H](C)CO)C(=O)c2cc(NC(=O)CCN3CCOCC3)ccc2O[C@H]1CN(C)C(=O)Nc1ccccc1", "cytotoxicity call": "inactive"}, {"smiles": "COCCOC(=O)N1C(=O)[C@@]2(c3cc(C#CC4=CCCCC4)ccc31)[C@H](C(=O)N1CCN(c3ncccn3)CC1)[C@H]1C(=O)O[C@H](c3ccccc3)[C@H](c3ccccc3)N1[C@@H]2c1ccc(O)cc1", "cytotoxicity call": "inactive"}, {"smiles": "CC(C)NC(=O)Nc1ccc2c(c1)C(=O)N([C@H](C)CO)C[C@H](C)[C@@H](CN(C)Cc1ccc(Cl)c(Cl)c1)OCCCC[C@H](C)O2", "cytotoxicity call": "inactive"}, {"smiles": "C[C@@H]1CN([C@@H](C)CO)C(=O)c2cc(C#Cc3cccnc3)cnc2O[C@H]1CN(C)S(=O)(=O)c1ccccc1F", "cytotoxicity call": "inactive"}, {"smiles": "COc1ccc(CN(C)C[C@H]2Oc3c(NS(C)(=O)=O)cccc3C(=O)N([C@@H](C)CO)C[C@H]2C)cc1", "cytotoxicity call": "inactive"}, {"smiles": "C[C@@H]1CCCCO[C@H](CN(C)S(=O)(=O)c2ccccc2)[C@@H](C)CN([C@@H](C)CO)C(=O)c2cc(NC(=O)Nc3ccc4c(c3)OCO4)ccc2O1", "cytotoxicity call": "inactive"}, {"smiles": "CN(C)CCCCNC(=O)[C@@H]1C[C@@H]2C(=O)N[C@@H](CCCC[N+](C)(C)C)C(=O)N2[C@@H]1c1ccc(O)cc1", "cytotoxicity call": "inactive"}, {"smiles": "C[C@@H]1CN([C@H](C)CO)C(=O)Cc2cc(NS(=O)(=O)c3ccc(Cl)cc3)ccc2O[C@H]1CN(C)Cc1ccc(Oc2ccccc2)cc1", "cytotoxicity call": "active"}, {"smiles": "C[C@H]1CN([C@@H](C)CO)C(=O)c2cccc(NC(=O)C3CCOCC3)c2O[C@H]1CN(C)S(=O)(=O)c1ccccc1", "cytotoxicity call": "inactive"}, {"smiles": "CCc1nc2ccc(C(=O)Nc3cc(-c4ccccc4)ccc3OC)cn2c1N(CCN(C)C)CC1CC1", "cytotoxicity call": "active"}, {"smiles": "COCCOC(=O)N1C(=O)[C@@]2(c3cc(C#CCC(C(=O)OC)C(=O)OC)ccc31)[C@H](C(=O)Nc1nc3ccccc3s1)[C@H]1C(=O)O[C@H](c3ccccc3)[C@H](c3ccccc3)N1[C@@H]2c1ccccc1OCCO", "cytotoxicity call": "inactive"}, {"smiles": "C[C@@H]1CN([C@H](C)CO)C(=O)c2cc(NS(=O)(=O)c3ccc(Cl)cc3)ccc2O[C@@H](C)CCCCO[C@@H]1CN(C)Cc1ccc(Cl)c(Cl)c1", "cytotoxicity call": "active"}, {"smiles": "C[C@H](CO)N1C[C@H](C)[C@@H](CN(C)S(=O)(=O)c2ccccc2)Oc2ccc(NS(=O)(=O)c3ccccc3)cc2C1=O", "cytotoxicity call": "inactive"}, {"smiles": "C[C@@H]1CN([C@H](C)CO)C(=O)Cc2cc(NC(=O)NC3CCCCC3)ccc2O[C@H]1CN(C)Cc1ccc(-c2ccccc2)cc1", "cytotoxicity call": "active"}, {"smiles": "COc1ccc(S(=O)(=O)N[C@@H]2CC[C@@H](CC(=O)N3CCC(Cc4ccccc4)CC3)O[C@H]2CO)cc1", "cytotoxicity call": "inactive"}, {"smiles": "Cc1ccc(S(=O)(=O)Nc2ccc3c(c2)C(=O)N([C@@H](C)CO)C[C@@H](C)[C@@H](CN(C)S(=O)(=O)c2ccc(Cl)cc2)OCCCC[C@@H](C)O3)cc1", "cytotoxicity call": "inactive"}, {"smiles": "Nc1nc(=O)c2ncn(COC(CO)CO)c2[nH]1", "cytotoxicity call": "inactive"}, {"smiles": "CC[C@H](C#CCN1CCOCC1)OC(C)=O", "cytotoxicity call": "inactive"}, {"smiles": "C[C@@H]1CCCCO[C@@H](CN(C)C(=O)C2CCCCC2)[C@H](C)CN([C@@H](C)CO)C(=O)c2cc(NC(=O)Nc3ccc(F)cc3)ccc2O1", "cytotoxicity call": "inactive"}, {"smiles": "CSCCC(NC(=O)C(Cc1c[nH]c2ccccc12)NC(=O)CCNC(=O)OC(C)(C)C)C(=O)NC(CC(=O)O)C(=O)NC(Cc1ccccc1)C(N)=O", "note": "(stereo unspecified)", "cytotoxicity call": "inactive"}, {"smiles": "CC1=C(C)C(=O)C(CCCCCCCCCC[P+](c2ccccc2)(c2ccccc2)c2ccccc2)=CC1=O", "cytotoxicity call": "active"}, {"smiles": "C[C@H](CO)N1C[C@H](C)[C@H](CN(C)Cc2ccc(Cl)c(Cl)c2)Oc2c(NC(=O)Nc3ccccc3)cccc2C1=O", "cytotoxicity call": "inactive"}, {"smiles": "CO[C@H]1CN(C)C(=O)c2ccc(NS(C)(=O)=O)cc2OC[C@@H](C)N(C(=O)CN(C)C)C[C@H]1C", "cytotoxicity call": "inactive"}, {"smiles": "O=C(C[C@H]1C[C@H]2c3cc(NC(=O)NC4CCCC4)ccc3O[C@H]2[C@@H](CO)O1)NCc1ccc(-c2ccccc2)cc1", "cytotoxicity call": "inactive"}, {"smiles": "Cc1ccc(S(=O)(=O)N(C)C[C@@H]2Oc3cc(Br)ccc3S(=O)(=O)N([C@@H](C)CO)C[C@H]2C)cc1", "cytotoxicity call": "inactive"}, {"smiles": "O=C(C[C@H]1CC[C@H]2[C@@H](COC[C@@H](O)CN2S(=O)(=O)c2ccc(F)cc2)O1)N[C@H]1CCN(Cc2ccccc2)C1", "cytotoxicity call": "inactive"}, {"smiles": "COc1ccc(S(=O)(=O)Nc2cccc3c2O[C@@H](CN(C)C(=O)Nc2cccc4ccccc24)[C@H](C)CN([C@H](C)CO)C3=O)cc1", "cytotoxicity call": "inactive"}, {"smiles": "Cc1noc(C)c1S(=O)(=O)N(C)C[C@H]1OCCCC[C@@H](C)Oc2ccc(NC(=O)Nc3ccc(C(F)(F)F)cc3)cc2C(=O)N([C@H](C)CO)C[C@@H]1C", "cytotoxicity call": "active"}, {"smiles": "C[C@@H]1CCCCO[C@@H](CN(C)Cc2ccc(C(F)(F)F)cc2)[C@@H](C)CN([C@@H](C)CO)C(=O)c2cc(NC(=O)NC3CCCCC3)ccc2O1", "cytotoxicity call": "active"}, {"smiles": "Nc1ncnc2c1ncn2[C@@H]1O[C@H](COP(=O)(O)OP(=O)(O)OP(=O)(O)OP(=O)(O)OC[C@H]2O[C@@H](n3cnc4c(N)ncnc43)[C@H](O)[C@@H]2O)[C@@H](O)[C@H]1O", "cytotoxicity call": "active"}, {"smiles": "C[C@@H]1CCCCO[C@H](CN(C)C(=O)c2ccncc2)[C@H](C)CN([C@@H](C)CO)C(=O)c2cc(NS(=O)(=O)c3ccc(Cl)cc3)ccc2O1", "cytotoxicity call": "inactive"}, {"smiles": "COc1ccc(NC(=O)Nc2ccc3c(c2)C(=O)N([C@@H](C)CO)C[C@H](C)[C@@H](CN(C)Cc2ccccc2)OCCCC[C@H](C)O3)cc1", "cytotoxicity call": "inactive"}, {"smiles": "COc1ccc([Si](C)(C)[C@H]2[C@H](CCn3cc([C@H](O)c4ccccc4)nn3)O[C@@]3(C(=O)N(Cc4cccc(N5CCC5=O)c4)c4ccccc43)[C@@H]2C)cc1", "cytotoxicity call": "inactive"}, {"smiles": "C[C@H]1CCCCO[C@H](CN(C)S(=O)(=O)c2cccs2)[C@@H](C)CN([C@@H](C)CO)C(=O)c2cc(NC(=O)Nc3ccc(C(F)(F)F)cc3)ccc2O1", "cytotoxicity call": "inactive"}, {"smiles": "NCCC1=CSC2=NCCN12", "cytotoxicity call": "inactive"}, {"smiles": "C[C@H]1CCCCO[C@@H](CN(C)C(=O)NC2CCCCC2)[C@@H](C)CN([C@@H](C)CO)C(=O)c2cc(NC(=O)Nc3ccc(C(F)(F)F)cc3)ccc2O1", "cytotoxicity call": "active"}, {"smiles": "C[N+](C)(CCOc1ccccc1)Cc1ccccc1.O=C([O-])c1cc2ccccc2cc1O", "cytotoxicity call": "inactive"}, {"smiles": "COc1ccc(CNC(=O)C[C@H]2C[C@@H]3c4cc(NC(=O)NC5CCCC5)ccc4O[C@@H]3[C@@H](CO)O2)cc1", "cytotoxicity call": "inactive"}, {"smiles": "C[C@@H]1CCCCO[C@@H](CN(C)Cc2ccc(C(=O)O)cc2)[C@H](C)CN([C@@H](C)CO)C(=O)c2cc(NC(=O)c3ccccc3)ccc2O1", "cytotoxicity call": "inactive"}, {"smiles": "O=C(C[C@@H]1C[C@H]2c3cc(NC(=O)Nc4ccc(C(F)(F)F)cc4)ccc3O[C@H]2[C@@H](CO)O1)NCCc1ccccc1", "cytotoxicity call": "inactive"}, {"smiles": "COc1ccc(-c2cnc3c(c2)C(=O)N([C@@H](C)CO)C[C@H](C)[C@@H](CN(C)C(=O)Cc2ccccn2)O3)cc1", "cytotoxicity call": "inactive"}, {"smiles": "NCc1ccc(-c2nc3ccccc3o2)cc1", "cytotoxicity call": "inactive"}]}]}
